Gal4-VP16 FLuc: VP16 counterscreen qHTS for inhibitors of ROR gamma transcriptional activity | Drosophila S2 Gal4-VP16 UAS-luciferase, luminescence, 20 h | Potency, µM (doses to about 53.6 µM), actives largely listed as inhibitors | 3.5% of 310,000 active | AID 2546, 2010;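 further: Gal4-VP16 expression switched on by copper sulfate through the metallothionein promoter; nearly all actives have a fitted effect of over 50% in size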
Six1-Eya2 blk: qHTS Assay for Inhibitors of the Six1/Eya2 Interaction; Homeobox protein SIX1 (Homo sapiens) + Protein phosphatase EYA2 (Homo sapiens), …; AlphaScreen GST-Six1/His-Eya2 binding, biochemical; active compounds read low; activity change, % (concentration not given with the values); 0.56% of 360,000 active; AID 651725, 2012; in the data active means activity change below about -65%; inconclusive means mostly about -30% to -63%
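Homogeneous AlphaScreen proximity assay pairing GST-Six1 with His-tagged Eya2 (added as 5X mix: 250 nM and 500 nM) in 50 mM Tris pH 8.0, 300 mM NaCl, 1 mM TCEP. Glutathione donor and nickel acceptor beads; 1 h, 37 °C, dark.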
CtBP-E1A inh: qHTS Assay for Inhibitors of the CtBP/E1A Interaction; AlphaScreen GST-E1A/His-CtBP binding, 1536-well; active compounds read low; activity change, % (no concentration beside the values); 0.49% of 340,000 active; in the data active means activity change below about -65%; inconclusive means mostly about -30% to -63%
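AlphaScreen with 125 nM GST-E1A and 125 nM His-CtBP (5X stocks) in Tris pH 8.0, 300 mM NaCl, BSA, Tween 20, TCEP. Compounds preincubated 2 h at 37 deg C, then glutathione donor/nickel acceptor beads added for 1 h at 37 deg C in dark.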
RORg inh: qHTS for inhibitors of ROR gamma transcriptional activity; Drosophila S2 Gal4-RORgamma UAS-luciferase reporter, 20 h; 5.4% of 310,000 active; AID 2551, 2010; Potency, µM (highest dose often 53.6 µM), hits mostly inhibitors; Nuclear receptor ROR-gamma (Mus musculus), P51450; further: nearly all actives have a fitted effect of over 60% in size
Target sequence (P51450 whole entry, looked up, the tested form may be a part): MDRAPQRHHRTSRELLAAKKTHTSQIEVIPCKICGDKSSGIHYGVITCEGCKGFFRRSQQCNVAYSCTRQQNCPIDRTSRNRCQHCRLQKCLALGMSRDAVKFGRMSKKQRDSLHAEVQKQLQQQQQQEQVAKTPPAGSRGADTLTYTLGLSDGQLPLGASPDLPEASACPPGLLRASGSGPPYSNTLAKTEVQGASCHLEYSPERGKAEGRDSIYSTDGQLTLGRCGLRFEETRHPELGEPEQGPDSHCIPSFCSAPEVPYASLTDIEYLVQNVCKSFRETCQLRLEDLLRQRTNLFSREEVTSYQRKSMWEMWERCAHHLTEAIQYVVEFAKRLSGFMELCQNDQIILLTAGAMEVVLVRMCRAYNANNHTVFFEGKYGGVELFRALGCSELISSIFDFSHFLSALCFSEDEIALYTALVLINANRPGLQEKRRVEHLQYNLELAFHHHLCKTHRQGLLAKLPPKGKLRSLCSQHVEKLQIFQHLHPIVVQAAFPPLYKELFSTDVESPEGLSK
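Luminescence from a UAS-regulated Photinus luciferase reporter in stably transfected Drosophila Schneider cells is measured; decreased signal marks ROR gamma inhibition. Fusion expression is induced by 700 uM copper sulfate for 20 hr.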
p53 reactivation: qHTS assay for re-activators of p53 using a Luc reporter. H1299 p53-A138V BP100-luciferase reporter, luminescence, 24 h. Potency, µM (top dose mostly 92.2 µM), most hits filed as activators. 0.063% of 320,000 active. AID 504706, 2011; further: nearly all actives have a fitted effect of over 45% in size
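H1299 (p53-null), stable ts p53-A138V + BP100-Luc; 1000 cells/well, Opti-MEM/10% FBS; cpd 4 pt, 1:5; 24 h, 37 deg C, 5% CO2; detection reagent 10 min RT; luminescence.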
Each line names hits and unclear results; the compound was inactive in the other large screens. Only some compounds are listed: those with a hit (about 5.4% of all), similar ones and a draw of the others. Unless noted, the call rests on the fitted dose curve; in most records, active means well fitted curve in the direction sought with a large enough effect; inconclusive means small, poorly fitted or top-dose-only effect, or another doubt; inactive means no such curve, though single readings can be large; an effect the other way counts as inactive or inconclusive.

Cc1cnc(NC(=O)c2sc3ccccc3c2Cl)s1	Gal4-VP16 FLuc 5µM, RORg inh 2µM, p53 reactivation inconclusive
CCCCn1c(NCc2ccc(N(C)C)cc2)nc2ccccc21	Gal4-VP16 FLuc 12.6µM, Six1-Eya2 blk inconclusive
CC(C)CN1C(=O)c2ccccc2C1(O)Cc1ccccc1 (stereo not drawn)	Gal4-VP16 FLuc 20µM, RORg inh inconclusive
CC(C)(C)c1ccc(C(=O)N2CCC(=O)N(C(COCc3ccccc3)Cc3ccccc3)CC2)cc1 (stereo not drawn)	Gal4-VP16 FLuc 14µM (no result: CtBP-E1A inh)
COC(=O)c1ccc(C(NC(=O)OCc2ccccc2)/C(=C/[C@@H](C)C(=O)NCc2cc(F)cc(F)c2)c2cccnc2)cc1 (stereo partly drawn)	none (no result: Six1-Eya2 blk, CtBP-E1A inh, p53 reactivation)
COc1ccc(-c2cc(C(=O)OCC(=O)c3ccc(C)c([N+](=O)[O-])c3)c3ccccc3n2)cc1	Gal4-VP16 FLuc inconclusive
Nc1nonc1-n1nnc(C(=O)N/N=C/c2ccc(OCc3ccccc3)cc2)c1CNc1ccccc1	Gal4-VP16 FLuc inconclusive, RORg inh 11.2µM
Cc1cccc(NC(=S)N=Nc2c(O)[nH]c3ccccc23)c1	Gal4-VP16 FLuc 3.5µM, Six1-Eya2 blk inconclusive, RORg inh 1.4µM
Cc1cccn2c(=O)c(C=O)c(Sc3ncccn3)nc12	none
CC(=O)c1ccc(N2CCN(C(=S)Nc3cccc(F)c3)CC2)cc1	RORg inh 14µM
COc1ccc(/C=N/Nc2nccnc2Cl)c(OC)c1	Gal4-VP16 FLuc inconclusive, RORg inh inconclusive, p53 reactivation inconclusive (no result: CtBP-E1A inh)
CC(C)CCNC(=O)Cc1ccc(Nc2nc(=S)[nH]c3ccccc23)cc1	Six1-Eya2 blk -86
CN1C(=O)/C(=N\OC(=O)c2cccc3ccccc23)c2ccccc21	Gal4-VP16 FLuc 11µM, RORg inh inconclusive
CCCCc1nnc(NC(=O)C23CC4CC(CC(NC(C)=O)(C4)C2)C3)s1	none
Oc1ccc(C=NNC(=S)Nc2cccnc2)nc1	Six1-Eya2 blk -96.8 (no result: Gal4-VP16 FLuc, RORg inh, p53 reactivation)
Cc1ccc2nc(NC(=O)c3cc(-c4ccco4)nc4ccccc34)sc2c1	Gal4-VP16 FLuc inconclusive, RORg inh 18µM, p53 reactivation inconclusive
Cc1ccccc1OCC(=O)Nc1ccncc1	Gal4-VP16 FLuc 11.2µM, RORg inh inconclusive
CCCCN(CCCNC(=O)CN1C(=O)COc2ccc(S(=O)(=O)N3CCC(C)CC3)cc21)Cc1ccccc1	none (no result: CtBP-E1A inh)
CC1S/C(=N/N=C/c2cccs2)NC1=O (stereo not drawn)	Gal4-VP16 FLuc 7.1µM, RORg inh 2.2µM
CN(C(=O)CSc1nnc(-c2cccnc2)o1)C1CCCCC1	none (no result: Gal4-VP16 FLuc, RORg inh)
CC(C)(C)C(=O)NC(=S)NCc1ccccc1	Gal4-VP16 FLuc inconclusive, RORg inh 7.1µM
COc1cc(NC(=O)c2ccc(C)cc2)ccc1NC(=O)c1cc2ccccc2o1	none
CN(CC(=O)Nc1ccccc1Cl)C(=O)CN1C(=O)C2CCCCC2C1=O (stereo not drawn)	none (no result: Gal4-VP16 FLuc, RORg inh)
O=C(NC(=S)NCc1ccncc1)c1ccccc1	none (no result: CtBP-E1A inh)
C/C(=C\C(=O)c1ccc(Cl)cc1Cl)N(C)C	Gal4-VP16 FLuc inconclusive, RORg inh 16µM
Cc1cccc2nc(-c3ccccc3)nc(N[C@@H](CO)c3ccccc3)c12	RORg inh inconclusive
C/C(=N/NC(=O)c1ccc2c(c1)OCO2)c1ccc(Br)s1	Gal4-VP16 FLuc inconclusive, RORg inh 2.8µM (no result: CtBP-E1A inh)
Clc1ccccc1/C=C/c1nc(-c2cccnc2)no1	RORg inh 2µM
COc1ccccc1/C=C/C(=O)NCCc1ccccn1	Gal4-VP16 FLuc inconclusive, p53 reactivation inconclusive
COc1ccc(C(=O)CSc2cc(C)nc3nc(C)nn23)cc1OC	Gal4-VP16 FLuc inconclusive, RORg inh 16µM
CC(=O)c1ccc(OC2C(O)COC2/C=C/c2ccc(Cl)cc2)cc1 (stereo not drawn)	none (no result: Six1-Eya2 blk, CtBP-E1A inh, p53 reactivation)
FC(F)(F)c1cccc(Oc2cc(C(F)(F)F)nc(-c3ccccn3)n2)c1	none
Cn1ccc(C(=O)NC(=S)N2CCSCC2)n1	RORg inh 11µM
COCCCNC(=S)NC1CC2CCCC(C1)N2Cc1cccs1 (stereo not drawn)	RORg inh 10µM
C/C(CC(=O)Nc1cc(C)ccn1)=N\NC(=O)c1cccc(C)c1	RORg inh 11µM, p53 reactivation inconclusive
CNC(=O)c1[nH]cnc1C(=O)Nc1ccccc1C	Gal4-VP16 FLuc 7.9µM, RORg inh 11µM
CCc1ccc2c(c1)c1nc(C)sc1n2CC	Gal4-VP16 FLuc 11µM, RORg inh 10µM
C/C(CC(=O)Nc1ccc(Cl)cc1Cl)=N\NC(N)=S	none
S=C(Nc1ccccc1Cl)N1CCCC1	none (no result: CtBP-E1A inh)
CCOCc1cc(=O)[nH]c(SC)n1	none (no result: CtBP-E1A inh)
CC(C)(C)c1ccc(-c2csc(NNC3=NCCCCC3)n2)cc1	Gal4-VP16 FLuc inconclusive, RORg inh 12.6µM
CC1(C(=O)Nc2ccc3ccccc3c2)CC1(Br)Br (stereo not drawn)	Gal4-VP16 FLuc inconclusive, RORg inh 11µM
CC(C)COc1ccc(CNC(=S)Nc2ccccc2)cc1Cl	Gal4-VP16 FLuc 12.6µM, RORg inh 5.01µM
COC(=O)N/N=C\c1c(C)nn(-c2ccccc2)c1Cl	p53 reactivation inconclusive
COc1ccc(NC(=S)NNC(=O)c2nnn(-c3ccccc3)c2C)cc1	Six1-Eya2 blk -78
O=C(O)c1ccc(CNC(=S)Nc2ccccc2)cc1	none
COc1cc(/C=C(/C(=O)c2cccs2)c2nc3ccccc3[nH]2)cc(OC)c1O	Gal4-VP16 FLuc inconclusive, RORg inh inconclusive
Cc1cc(C)n(-c2nc3ccccc3c(=O)n2OCC#N)n1	Gal4-VP16 FLuc 1µM, RORg inh 0.5µM, p53 reactivation inconclusive
COc1ccc(CNS(=O)(=O)c2ccc3c(c2)CCN3C(=O)C2CC2)cc1	Gal4-VP16 FLuc 15.8µM
CC(=O)OC[C@@H]1O[C@H](C/C=N\O[C@@H](C)CN2CCCCc3nc(C)c(C)cc32)C=C[C@@H]1OC(C)=O	none (no result: Six1-Eya2 blk, CtBP-E1A inh, p53 reactivation)
Cc1cc2ncc(C(N)=O)cn2n1	none
COc1ccc(NC(=O)COC(=O)Cn2cnc3ccccc32)cc1	none (no result: Gal4-VP16 FLuc, RORg inh)
CCCCCCNc1cc2n(c(=O)n1)CCc1cc(OC)c(OC)cc1-2	Six1-Eya2 blk -71, CtBP-E1A inh -81
